PubChem BioAssay (NCATS)
Inconclusive results are not listed. Calls of active or inactive are those of the source. Unless noted, the call rests on the fitted dose curve; in most records, active means well fitted curve in the direction sought with a large enough effect; inconclusive means small, poorly fitted or top-dose-only effect, or another doubt; inactive means no such curve, though single readings can be large; an effect the other way counts as inactive or inconclusive.

How the values were obtained:
[1] = biological target: Lysosomal acid glucosylceramidase (Homo sapiens) (UniProt P04062); experiment: Glucocerebrosidase-p2 (AID 348; in the data active means potency below about 10 µM; further: potency means the concentration at half of the fitted maximal effect); conditions: purified GBA, blue fluorogenic substrate, 40 min
Summary of the method: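 Compounds titrated from 0.6 nM upwards against 0.2 nM enzyme in pH 5.9 citric acid/KH2PO4, taurocholate, tween-20; blue fluorogenic substrate 80 uM, 40 min room temperature, stopped and read Ex 365/Em 440 for AC50.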

[2] = AP1 Signaling Pathway (AID 357; active means well fitted curve in either direction with a large enough effect, not every such curve was filed as active;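 further: ME-180 reporter cells stimulated with EGF at its EC50 level; on the % scale 0 is the no-effect control and ±100 the full control effect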); conditions: ME-180 AP-1-bla reporter, EGF-induced, beta-lactamase ratio, 5 h; at 7.69 µM (top of the series) unless noted
Summary of the method: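 Modulation of EGF-driven AP-1 transcription was assessed with a beta-lactamase reporter in ME-180 cells. Compound and EC50 EGF were co-incubated 5 hours at 37 °C before 2.5-hour CCF4 loading at room temperature and dual-emission reading.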

[3] = NFAT Signaling Pathway (AID 444; active means well fitted curve in either direction with a large enough effect, not every such curve was filed as active;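 further: carbachol stimulus at about its EC50 of 1 µM final; on the % scale 0 is the no-effect control and ±100 the full control effect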); conditions: Jurkat NFAT-bla M1, carbachol, beta-lactamase ratio, 5 h; at 7.69 µM (top of the series) unless noted
Summary of the method: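 Jurkat cells carrying an NFAT-driven β-lactamase reporter and co-transfected muscarinic M1 receptor were treated with compound plus carbachol (1 uM final, an EC50 level) for 5 h at 37 °C. CCF4 loading followed for 1 h at RT; 460/530 nm ratio gave %activity.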

[4] = Stat Signaling Pathway (AID 446; active means well fitted curve in either direction with a large enough effect, not every such curve was filed as active;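 further: ME-180 cervical cancer cells given 40 pM IL-6 alongside compound; SIE-controlled beta-lactamase reporter measured as 460/530 nm FRET emission ratio; on the % scale 0 is the no-effect control and ±100 the full control effect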); conditions: ME-180 SIE beta-lactamase reporter, IL-6 stimulated, 5 h; at 7.69 µM (top of the series) unless noted
Summary of the method: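 IL-6/STAT signaling read in ME-180 cells via an SIE beta-lactamase reporter. Stimulus was 40 pM IL-6 (its AC50) for 5 hrs, so both activation and inhibition register.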

[5] = biological target: Glucocorticoid receptor (Homo sapiens) (UniProt P04150); experiment: GR-GFP Redistribution (AID 450;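 active means compounds whose dose series gives a full or clear partial fitted curve of increased nuclear translocation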; further: potency means the concentration at half of the fitted maximal effect); conditions: U2OS GR-GFP nuclear translocation, laser cytometry, 2 h
[6] = biological target: Glucocorticoid receptor (Homo sapiens) (UniProt P04150); experiment: GR-EFC Redistribution (AID 451; calls by dose curve; further: potency means the concentration at half of the fitted maximal effect); conditions: CHO-K1 GR-EFC translocation, beta-gal luminescence, 2 h
Summary of the method: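 CHO-K1 cells stably expressing nuclear-localized β-gal enzyme acceptor and GR fused C-terminally to the enzyme donor fragment; ligand-driven nuclear translocation restores β-gal by complementation. Compounds titrated up to 46 uM final, 2 h at 37 °C; luminescence read.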

[7] = biological target: Mitogen-activated protein kinase 10 (Mus musculus) (UniProt Q61831); experiment: JNK3 AlphaScreen Assay (AID 530; active means well fitted curve in either direction with a large enough effect, not every such curve was filed as active;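 further: kinase came from lysate of stimulated human HepG2 cells; signal reports phosphorylation of biotinylated GST-cJun 1-79 at Ser73 with 10 µM ATP; on the % scale 0 is the no-effect control and ±100 the full control effect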); conditions: JNK3 lysate, c-Jun phosphorylation; series mostly up to 57.1 µM
Summary of the method: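 Inhibitors reduce antibody binding to phosphorylated biotin-cJun, lowering AlphaScreen luminescence. Lysates from HepG2 cells pre-activated by IL-1beta plus TNF-alpha supplied JNK3; compounds were titrated.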

[8] = biological target: 3',5'-cyclic-AMP phosphodiesterase 4B (Homo sapiens) (UniProt Q07343); experiment: qHTS Assay for Inhibitors of PDE-IV (AID 607; active means well fitted activation curve with a large enough effect in the main read-out, with a control signal flat, not every such curve was filed as active; further: % of control where 0% means no effect); conditions: HEK293 ACTOne CNG channel cells, membrane potential fluorescence; series mostly up to 22.9 µM
Summary of the method: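 Live HEK293 cells with a modified cyclic nucleotide-gated (CNG) channel report intracellular cAMP via membrane-potential dye fluorescence (ex 535/em 590 nm). Endogenous PDE-IV was targeted. Compounds were tested at up to 22.9 uM final; RO 20-1724 100 uM served as control.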

[9] = qHTS Assay for Lipid Storage Modulators (AID 1519; calls by dose curve); conditions: Drosophila S3 cells, BODIPY lipid droplet/cell ratio, laser cytometry, cells loaded with oleic acid; for activity change, negative = inhibition: at 57.5 µM (top of the series)
Summary of the method: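 Cells seeded at 5,000 per well were treated with compounds over a concentration series and loaded with oleic acid (400 uM, as added). Lipid droplet fluorescence (488 nm excitation, 500-530 nm channel) was read by laser-scanning cytometry and normalized to 20 uM Triacsin C.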

[10] = biological target: Dual specificity protein kinase CLK4 (Homo sapiens) (UniProt Q9HAZ1); experiment: qHTS Assay for Inhibitors of CDC-like Kinase 4 (Kinase-Glo Assay) (AID 1770); conditions: recombinant Clk4, Kinase-Glo ATP depletion luminescence; series mostly up to 66.7 µM; further: nearly all actives have a fitted effect of over 65% in size; further: potency means the concentration at half of the fitted maximal effect
Summary of the method: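 Clk4 25 nM, RS peptide 100 uM, ATP 1 uM, pH 7.5 Tris, 10 mM MgCl2, 2.5 mM DTT; 4.5 h RT; ATP depletion read by Kinase-Glo luminescence.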

[11] = biological target: Dual specificity protein kinase CLK4 (Homo sapiens) (UniProt Q9HAZ1); experiment: qHTS Assay for Inhibitors of CDC-like Kinase 4 (ADP-Glo Assay) (AID 1771); conditions: recombinant CLK4, ADP-Glo luminescence; series mostly up to 80 µM; further: nearly all actives have a fitted effect of over 70% in size; further: potency means the concentration at half of the fitted maximal effect
Summary of the method: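 25 nM Clk4 with 100 uM RS repeat peptide and 1 uM ATP (final) in buffer with 2 mM MgCl2, 0.5 mM EGTA, 2.5 mM DTT, 0.01% Triton X-100; 1 h at room temperature; ADP-Glo luminescence for ADP formed.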

[12] = biological target: Dual specificity protein kinase CLK4 (Homo sapiens) (UniProt Q9HAZ1); experiment: qHTS Assay for Inhibitors of CDC-like Kinase 4 (ADP-FP Assay) (AID 1795); conditions: Transcreener ADP fluorescence polarization; series mostly up to 50 µM; further: nearly all actives have a fitted effect of over 60% in size; further: potency means the concentration at half of the fitted maximal effect
Summary of the method: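 Kinase activity was followed as ADP output, converted from fluorescence polarization with a calibration curve. Reactions ran one hour at low ATP (1 uM) with RS peptide substrate.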

[13] = biological target: Ubiquitin carboxyl-terminal hydrolase 1 (Homo sapiens) (UniProt O94782); experiment: Inhibitors of USP1/UAF1: Pilot qHTS (AID 504865); conditions: purified USP1/UAF1, Ub-rhodamine cleavage fluorescence; series mostly up to 54.9 µM;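 further: rhodamine fluorescence freed from ubiquitin-rhodamine substrate followed over time; top concentration of the series differs between compounds; on the % scale 0 is the no-effect control and ±100 the full control effect; nearly all actives have a fitted effect of over 35% in size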
Summary of the method: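 Enzyme-free wells gave the negative control, while test wells held 1nM USP1/UAF1 preincubated with compound for 15 min at room temperature. Ub-Rho at 150nM final started the reaction, and fluorescence at 480/540 nm was recorded kinetically.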

[14] = Primary qHTS for small molecule stabilizers of the endoplasmic reticulum resident proteome: Secreted ER Calcium Modulated Protein (SERCaMP) assay (AID 1508630); conditions: SH-SY5Y GLuc-SERCaMP (Gaussia luciferase released on ER calcium loss) secretion, thapsigargin, luminescence; series mostly up to 38.4 µM; further: on the % scale 0 is the no-effect control and ±100 the full control effect
Summary of the method: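 GLuc-SERCaMP-expressing SH-SY5Y cells, pretreated 16 h with compound, are challenged with thapsigargin to empty ER calcium stores; after 4 h, coelenterazine is added directly to the medium and luminescence is imaged.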

[15] = biological target: Cytochrome P450 1A2 (Homo sapiens) (UniProt P05177); experiment: p450-cyp1a2 (AID 410; calls by dose curve; further: potency means the concentration at half of the fitted maximal effect); conditions: recombinant CYP1A2, luciferin-ME demethylation, luminescence; series mostly up to 57 µM
Summary of the method: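 20nM CYP1A2 with 100uM Luciferin-ME (at Km) in 100mM KPO4; compound preincubated 10 min, NADPH regeneration added, 60 min at room temperature. Luciferin quantified by luminescence after detection reagent; normalized to 57 uM furafylline.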

[16] = biological target: Cytochrome P450 3A4 (Homo sapiens) (UniProt P08684); experiment: qHTS Assay for Inhibitors and Substrates of Cytochrome P450 3A4 (AID 884); conditions: recombinant CYP3A4, Luciferin-PPXE luminescence; series mostly up to 57.1 µM; further: on the % scale 0 is the no-effect control and ±100 the full control effect; nearly all actives have a fitted effect of over 50% in size
Summary of the method: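 20 nM human CYP3A4 with 25 uM Luciferin-PPXE (at KM) in 200 mM KPO4, preincubated 10 min with compound; NADPH regeneration started a 60 min RT reaction. Luciferin detected by luminescence, normalized to 57 uM ketoconazole as full inhibition.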

[17] = qHTS Assay for Identification of Small Molecule Agonists for Hypoxia Response Element Signaling Pathway (AID 914; active means well fitted activation curve with a large enough effect in the signal ratio, with a control signal flat, not every such curve was filed as active; the % refers to the signal ratio; further: potency means the concentration at half of the fitted maximal effect; on activation: % of control where 0% means no effect); conditions: ME-180 HRE-bla reporter, beta-lactamase ratio, CoCl2, 17 h; activation: stronger effect = higher value
Summary of the method: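 ME-180 cells carrying an HRE-driven beta-lactamase reporter were treated with compounds in a titration series plus an EC50 level of CoCl2 for 17 h at 37 degrees Celsius; CCF4 readout as the 460nm/530nm ratio gave AC50 values.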

[18] = biological target: Cytochrome P450 3A4 (Homo sapiens) (UniProt P08684); experiment: qHTS Assay for Activators of Cytochrome P450 3A4 (AID 885); conditions: recombinant CYP3A4, Luciferin-PPXE luminescence, 60 min; series mostly up to 57.1 µM; further: nearly all actives have a fitted effect of over 65% in size
Summary of the method: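 Quantitative HTS format: compounds preincubated with 20nM human CYP3A4 and Luciferin-PPXE substrate at KM, reaction started by NADPH regeneration, stopped after 60 min, luciferase luminescence read 20 min later.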

[19] = measured here: cell count channel max response
[20] = measured here: lipid channel max response

Sequence of Dual specificity protein kinase CLK4 (Homo sapiens) (Q9HAZ1 whole entry, looked up): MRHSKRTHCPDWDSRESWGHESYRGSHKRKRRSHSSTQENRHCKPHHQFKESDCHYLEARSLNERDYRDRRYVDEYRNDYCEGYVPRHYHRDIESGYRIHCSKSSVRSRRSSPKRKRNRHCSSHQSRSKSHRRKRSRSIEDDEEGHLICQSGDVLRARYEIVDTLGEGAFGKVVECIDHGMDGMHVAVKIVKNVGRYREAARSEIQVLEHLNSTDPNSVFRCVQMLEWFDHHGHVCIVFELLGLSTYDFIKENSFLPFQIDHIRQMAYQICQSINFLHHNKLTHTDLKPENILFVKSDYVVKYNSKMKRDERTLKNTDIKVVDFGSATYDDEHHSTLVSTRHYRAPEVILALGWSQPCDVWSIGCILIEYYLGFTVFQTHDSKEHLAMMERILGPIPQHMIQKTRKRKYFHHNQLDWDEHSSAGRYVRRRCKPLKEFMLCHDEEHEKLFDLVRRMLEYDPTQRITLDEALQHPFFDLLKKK
Sequence of Glucocorticoid receptor (Homo sapiens) (P04150 whole entry, looked up, the tested form may be a part): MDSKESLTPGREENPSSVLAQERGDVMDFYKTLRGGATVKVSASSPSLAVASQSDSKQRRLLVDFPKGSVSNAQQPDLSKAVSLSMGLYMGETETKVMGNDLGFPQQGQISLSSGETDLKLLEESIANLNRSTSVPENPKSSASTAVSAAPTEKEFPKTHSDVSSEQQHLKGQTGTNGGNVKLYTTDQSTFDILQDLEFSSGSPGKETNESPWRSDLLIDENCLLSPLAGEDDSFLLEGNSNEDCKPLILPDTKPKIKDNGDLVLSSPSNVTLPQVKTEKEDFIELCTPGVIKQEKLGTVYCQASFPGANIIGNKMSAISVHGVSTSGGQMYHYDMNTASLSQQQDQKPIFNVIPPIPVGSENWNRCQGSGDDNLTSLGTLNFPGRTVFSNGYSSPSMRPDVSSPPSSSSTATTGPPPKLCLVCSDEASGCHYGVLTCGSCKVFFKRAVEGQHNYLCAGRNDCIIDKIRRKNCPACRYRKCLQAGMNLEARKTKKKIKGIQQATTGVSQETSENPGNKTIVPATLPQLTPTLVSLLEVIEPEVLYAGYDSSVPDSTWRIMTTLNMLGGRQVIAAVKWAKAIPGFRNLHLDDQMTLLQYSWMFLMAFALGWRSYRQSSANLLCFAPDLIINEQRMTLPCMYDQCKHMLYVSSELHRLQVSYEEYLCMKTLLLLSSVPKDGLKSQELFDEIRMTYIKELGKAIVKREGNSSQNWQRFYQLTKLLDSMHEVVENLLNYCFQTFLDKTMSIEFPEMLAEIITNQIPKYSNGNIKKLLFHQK
Sequence of Lysosomal acid glucosylceramidase (Homo sapiens) (P04062 whole entry, looked up): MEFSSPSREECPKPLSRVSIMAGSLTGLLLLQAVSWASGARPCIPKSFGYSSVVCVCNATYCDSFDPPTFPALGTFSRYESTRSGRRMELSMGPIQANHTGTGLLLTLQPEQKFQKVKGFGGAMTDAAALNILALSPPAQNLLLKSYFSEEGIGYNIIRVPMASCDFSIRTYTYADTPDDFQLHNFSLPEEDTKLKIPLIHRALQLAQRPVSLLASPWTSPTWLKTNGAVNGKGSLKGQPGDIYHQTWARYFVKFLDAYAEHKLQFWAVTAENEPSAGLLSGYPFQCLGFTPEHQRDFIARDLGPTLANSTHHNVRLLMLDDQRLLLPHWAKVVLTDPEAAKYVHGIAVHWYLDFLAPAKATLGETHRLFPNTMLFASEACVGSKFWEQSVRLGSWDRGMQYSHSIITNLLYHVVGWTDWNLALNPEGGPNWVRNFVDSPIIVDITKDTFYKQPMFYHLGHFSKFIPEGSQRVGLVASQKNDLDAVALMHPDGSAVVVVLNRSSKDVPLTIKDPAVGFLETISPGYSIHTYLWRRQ
Sequence of 3',5'-cyclic-AMP phosphodiesterase 4B (Homo sapiens) (Q07343 whole entry, looked up): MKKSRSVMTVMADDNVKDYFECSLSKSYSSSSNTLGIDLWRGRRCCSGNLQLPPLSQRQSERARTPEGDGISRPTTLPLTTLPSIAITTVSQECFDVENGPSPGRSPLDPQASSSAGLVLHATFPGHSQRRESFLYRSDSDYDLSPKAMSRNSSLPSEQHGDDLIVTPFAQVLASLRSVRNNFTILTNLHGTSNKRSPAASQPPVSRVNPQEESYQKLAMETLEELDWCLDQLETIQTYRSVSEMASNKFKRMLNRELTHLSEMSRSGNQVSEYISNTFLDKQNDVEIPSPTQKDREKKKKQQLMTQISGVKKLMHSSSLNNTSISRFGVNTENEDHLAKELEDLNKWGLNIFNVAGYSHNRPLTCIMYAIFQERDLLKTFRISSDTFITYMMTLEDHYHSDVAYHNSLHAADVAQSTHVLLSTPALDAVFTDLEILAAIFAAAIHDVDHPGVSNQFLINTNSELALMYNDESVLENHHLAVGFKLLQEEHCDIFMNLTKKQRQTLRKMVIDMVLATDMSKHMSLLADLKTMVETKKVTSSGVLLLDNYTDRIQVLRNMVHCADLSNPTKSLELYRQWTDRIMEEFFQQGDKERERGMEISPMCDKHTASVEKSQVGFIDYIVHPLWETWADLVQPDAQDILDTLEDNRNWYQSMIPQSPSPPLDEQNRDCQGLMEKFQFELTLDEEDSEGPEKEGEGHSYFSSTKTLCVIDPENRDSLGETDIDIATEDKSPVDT
Sequence of Ubiquitin carboxyl-terminal hydrolase 1 (Homo sapiens) (O94782 whole entry, looked up): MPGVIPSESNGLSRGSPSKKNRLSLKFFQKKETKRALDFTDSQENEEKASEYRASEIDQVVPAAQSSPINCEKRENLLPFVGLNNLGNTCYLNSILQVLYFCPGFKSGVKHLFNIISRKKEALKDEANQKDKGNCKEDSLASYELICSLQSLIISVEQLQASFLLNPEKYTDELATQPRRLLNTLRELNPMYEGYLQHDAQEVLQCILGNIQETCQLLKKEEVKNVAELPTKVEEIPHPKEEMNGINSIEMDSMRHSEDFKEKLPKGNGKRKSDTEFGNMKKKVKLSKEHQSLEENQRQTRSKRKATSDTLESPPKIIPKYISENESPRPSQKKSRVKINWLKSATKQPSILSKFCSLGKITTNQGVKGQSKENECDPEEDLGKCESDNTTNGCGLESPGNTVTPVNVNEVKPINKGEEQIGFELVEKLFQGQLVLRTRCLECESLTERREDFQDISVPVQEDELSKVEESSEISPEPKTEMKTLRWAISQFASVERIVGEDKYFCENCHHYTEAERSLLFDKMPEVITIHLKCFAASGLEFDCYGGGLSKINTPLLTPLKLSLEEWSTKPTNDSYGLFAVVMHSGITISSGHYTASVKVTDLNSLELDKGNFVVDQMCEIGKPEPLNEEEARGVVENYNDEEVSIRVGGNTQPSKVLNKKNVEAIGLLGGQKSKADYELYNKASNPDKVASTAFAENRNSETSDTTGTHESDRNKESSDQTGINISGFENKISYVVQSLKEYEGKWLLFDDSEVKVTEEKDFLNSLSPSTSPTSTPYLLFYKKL
Sequence of Cytochrome P450 3A4 (Homo sapiens) (P08684 whole entry, looked up): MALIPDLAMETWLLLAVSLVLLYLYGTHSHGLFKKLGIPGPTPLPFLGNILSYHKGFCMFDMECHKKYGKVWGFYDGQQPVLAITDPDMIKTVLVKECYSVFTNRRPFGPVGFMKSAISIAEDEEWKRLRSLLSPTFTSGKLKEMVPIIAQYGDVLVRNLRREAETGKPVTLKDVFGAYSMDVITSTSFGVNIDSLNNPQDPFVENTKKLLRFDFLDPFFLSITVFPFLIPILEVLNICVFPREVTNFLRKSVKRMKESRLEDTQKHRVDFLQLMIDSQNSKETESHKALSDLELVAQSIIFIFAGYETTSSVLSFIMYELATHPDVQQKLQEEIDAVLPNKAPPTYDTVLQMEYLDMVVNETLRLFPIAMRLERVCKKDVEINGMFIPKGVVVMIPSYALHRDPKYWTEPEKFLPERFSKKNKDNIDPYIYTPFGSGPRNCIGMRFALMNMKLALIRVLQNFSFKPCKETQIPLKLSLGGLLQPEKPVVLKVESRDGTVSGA
Sequence of Cytochrome P450 1A2 (Homo sapiens) (P05177 whole entry, looked up): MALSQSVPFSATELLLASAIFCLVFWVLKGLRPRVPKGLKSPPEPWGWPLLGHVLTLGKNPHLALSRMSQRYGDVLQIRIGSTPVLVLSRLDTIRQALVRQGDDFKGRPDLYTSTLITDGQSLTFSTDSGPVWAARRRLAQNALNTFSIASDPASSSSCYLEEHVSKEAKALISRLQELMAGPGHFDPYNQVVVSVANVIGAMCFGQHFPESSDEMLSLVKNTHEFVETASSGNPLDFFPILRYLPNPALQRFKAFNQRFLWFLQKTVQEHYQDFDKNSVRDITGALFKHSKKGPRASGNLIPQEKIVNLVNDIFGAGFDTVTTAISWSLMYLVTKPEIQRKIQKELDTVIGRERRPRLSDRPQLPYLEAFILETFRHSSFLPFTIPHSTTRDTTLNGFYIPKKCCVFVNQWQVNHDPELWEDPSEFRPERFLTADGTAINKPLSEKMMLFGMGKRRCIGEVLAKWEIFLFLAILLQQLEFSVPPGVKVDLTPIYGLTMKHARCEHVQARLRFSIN

Cc1nc2cnc(OCc3ccccc3)nc2n(C)c1=O
13.5%: max response [9, 19]
inactive: Potency [1] > 11.4 µM | activity change, negative = inhibition [2] -10% | activity change, negative = inhibition [3] -3.24% | activity, negative = inhibition [4] -5.11% | Potency [5] > 9.22 µM | Potency [6] > 46 µM | outcome [7] | Potency [8] | activity change, negative = inhibition [9] 7.08% | Potency [10] | Potency [11] | Potency [12] | Potency [13] | Potency [14]
17.9%: max response [9, 20]

CCNc1ncc2nc(-c3ccc(Cl)cc3)c(=O)n(CCC#N)c2n1
15.3%: max response [9, 19]
24.2%: max response [9, 20]
inactive: Potency [1] > 11.4 µM | activity change, negative = inhibition [2] 8.5% | activity change, negative = inhibition [3] -14.8% | activity, negative = inhibition [4] 14.5% | Potency [5] > 9.22 µM | Potency [6] > 46 µM | outcome [7] | Potency [8] | activity change, negative = inhibition [9] 8.4% | Potency [10] | Potency [11] | Potency [12] | Potency [13] | Potency [14]

Cc1nc2cnc(N(C)C)nc2n(C[C@H]2CCCO2)c1=O
inactive: Potency [1] > 11.4 µM | activity change, negative = inhibition [2] -5.35% | activity change, negative = inhibition [3] -4.67% | activity, negative = inhibition [4] -0.622% | Potency [5] > 9.22 µM | Potency [6] > 46 µM | outcome [7] | activity change, negative = inhibition [9] 2.86% | Potency [10] | Potency [11] | Potency [12] | Potency [13] | Potency [14]
10.5%: max response [9, 19]
13.4%: max response [9, 20]

CN1CCN(c2ncc3nc(-c4ccc(F)cc4)c(=O)n(Cc4cccs4)c3n2)CC1
0.564%: max response [9, 20]
active: Potency [15] 25.1 µM | Potency [17] 3.16 µM
8.36%: max response [9, 19]
inactive: Potency [1] > 11.4 µM | Potency [5] > 9.22 µM | Potency [6] > 46 µM | Potency [8] | Potency [16] | activity change, negative = inhibition [9] -3.43% | Potency [10] | Potency [11] | Potency [12] | Potency [13] | Potency [14]

CN(C)c1ncc2nc(-c3ccccc3)c(=O)n(C[C@H]3CCCO3)c2n1
3.82%: max response [9, 19]
2.54%: max response [9, 20]
inactive: Potency [1] > 11.4 µM | activity change, negative = inhibition [2] 11.9% | activity change, negative = inhibition [3] 24.6% | activity, negative = inhibition [4] 20.6% | Potency [5] > 9.22 µM | Potency [6] > 46 µM | Potency [18] | activity change, negative = inhibition [9] 0.857% | Potency [10] | Potency [11] | Potency [12] | Potency [13] | Potency [14]

Cc1cnc(CNc2ncnc3ccc(-c4c(C)noc4C)cc23)cn1
7.19%: max response [9, 20]
inactive: Potency [1] > 11.4 µM | activity change, negative = inhibition [2] 12.8% | Potency [5] > 46 µM | Potency [6] > 46 µM | Potency [8] | activity change, negative = inhibition [9] 0.208% | Potency [14]
active: Potency [17] 3.98 µM | Potency [10] 2.51 µM | Potency [11] 2.82 µM | Potency [12] 3.55 µM
8.76%: max response [9, 19]

COc1cccc(Cn2c(=O)c(C)nc3cnc(OC)nc32)c1
inactive: Potency [1] > 11.4 µM | activity change, negative = inhibition [2] -5.98% | activity change, negative = inhibition [3] 5.79% | activity, negative = inhibition [4] -2.86% | Potency [5] > 9.22 µM | outcome [7] | Potency [8] | activation [17] 12.8% | activity change, negative = inhibition [9] 5.06% | Potency [10] | Potency [11] | Potency [12] | Potency [14]
19.3%: max response [9, 20]
15.1%: max response [9, 19]

COc1cccc(Nc2ncc3nc(-c4ccc(Cl)cc4)c(=O)n(C4CC4)c3n2)c1
-5.52%: max response [9, 20]
inactive: Potency [1] > 11.4 µM | activity change, negative = inhibition [3] -4.19% | activity, negative = inhibition [4] -10.8% | Potency [5] > 9.22 µM | Potency [6] > 46 µM | outcome [7] | Potency [8] | activity change, negative = inhibition [9] -3.5% | Potency [10] | Potency [11] | Potency [12] | Potency [13] | Potency [14]
-0.959%: max response [9, 19]
